Test results from the supplement of paper PMC13380429.

Test system: Vero E6 infected with SARS-CoV-2
Assay: inhibition of SARS-CoV-2 cytopathic effect; higher = more antiviral protection, active = above 15
Details: 48 h

Measured: inhibition of SARS-CoV-2 cytopathic effect

COC(=O)[C@H](Cc1ccccc1)NC(=O)[C@@H](N)CC(=O)O [aspartame]
inactive: 1 nM -0.23% | 8.33 nM -0.6% | 100 nM 0.53% | 833.33 nM -1.78% | 10000 nM 0.85%

Cc1cc(C)c(S(=O)(=O)Nc2ccccc2C(F)(F)F)c(C)c1
inactive: 1 nM 2.1% | 8.33 nM 6.17% | 100 nM 4.56% | 833.33 nM 2.55% | 10000 nM 4.64%

O=C(NCC(=O)N1CC[C@H](N[C@H]2CC[C@@](O)(c3ccc(-c4ncccn4)cn3)CC2)C1)c1cccc(C(F)(F)F)c1
inactive: 1 nM -4.52% | 8.33 nM -2.69% | 100 nM 1.06% | 833.33 nM -0.75% | 10000 nM -0.61%

CSCC[C@H](NC(=O)[C@H](CC(C)C)NC(=O)[C@@H](Cc1c[nH]c2ccccc12)NC(=O)[C@H](Cc1ccccc1)N(C)C(=O)[C@@H](Cc1c[nH]c2ccccc12)NC(=O)[C@@H](N)CCCNC(=N)N)C(N)=O [antagonist-g]
inactive: 1 nM 2.09% | 8.33 nM 0.43% | 100 nM -0.05% | 833.33 nM 1.24% | 10000 nM -1.09%

c1ccc(CNCc2ccc(CN3CCCNCCNCCCNCC3)cc2)nc1
inactive: 1 nM 0.27% | 8.33 nM 1.15% | 100 nM 3.41% | 833.33 nM 1.72% | 10000 nM 2.99%

Cc1cc(=O)n(-c2ccccc2)[nH]1 [N-demethylantipyrine]
inactive: 1 nM 6.19% | 8.33 nM -3.23% | 100 nM -4.99% | 833.33 nM -2.77% | 10000 nM -2.87%

CC1(c2ccccc2)OC(C(=O)O)=CC1=O (stereo not given) [acifran]
inactive: 1 nM 0.88% | 8.33 nM 4.17% | 100 nM 2.12% | 833.33 nM -3.24% | 10000 nM 2.64%

O=S(=O)(c1ccccc1)N(CC(F)(F)F)c1ccc(C(O)(C(F)(F)F)C(F)(F)F)cc1
inactive: 1 nM 1.99% | 8.33 nM 0.95% | 100 nM -0.31% | 833.33 nM 2.71% | 10000 nM -0.14%

CCOc1cc2ncc(C#N)c(Nc3ccc(OCc4ccccn4)c(Cl)c3)c2cc1NC(=O)/C=C/CN(C)C [neratinib]
inactive: 1 nM 0.12% | 8.33 nM -2.36% | 100 nM -7.88% | 833.33 nM -0.85% | 10000 nM -8.5%

COc1ccc(OC)c2c(=S)c3ccccc3[nH]c12
inactive: 1 nM 2.65% | 8.33 nM 4.64% | 100 nM 1.38% | 833.33 nM 1.44% | 10000 nM 2.75%

CCCCc1ccc(C(N)=O)nc1 [bupicomide]
inactive: 1 nM 2.98% | 8.33 nM 0.4% | 100 nM -0.52% | 833.33 nM -0.04% | 10000 nM 3.08%

Nc1ccc(S(=O)(=O)NC(=O)c2ccccc2)cc1 [sulfabenzamide]
inactive: 1 nM -2.34% | 8.33 nM -0.25% | 100 nM -1.3% | 833.33 nM -0.48% | 10000 nM -0.81%

OCC(O)CN1CCN(c2ccccc2)CC1 (stereo not given) [dropropizine]
inactive: 1 nM -2.5% | 8.33 nM -2.56% | 100 nM -2.71% | 833.33 nM -2.45% | 10000 nM -3%

Cc1c(C(=O)NN2CCOCC2)nn(-c2ccc(Cl)cc2Cl)c1-c1ccc(I)cc1
inactive: 1 nM 0.53% | 8.33 nM 1.48% | 100 nM 1.24% | 833.33 nM -2.07% | 10000 nM 1.16%

O=[N+]([O-])c1cn2c(n1)OC[C@@H](OCc1ccc(OC(F)(F)F)cc1)C2 [pretomanid]
inactive: 1 nM 0.26% | 8.33 nM 0.54% | 100 nM -0.43% | 833.33 nM -0.88% | 10000 nM 0.65%

CCc1cncnc1N1CCN(Cc2nc3cc(C(F)(F)F)ccc3[nH]2)CC1
inactive: 1 nM 1.34% | 8.33 nM -0.7% | 100 nM 1.45% | 833.33 nM 8.5% | 10000 nM -4.66%

O=C(O)[C@H](Cc1ccc(Nc2nccc3ccncc23)cc1)NC1=C(Br)C(=O)C12CCCCC2
inactive: 1 nM 0.12% | 8.33 nM 0.67% | 100 nM -0.71% | 833.33 nM -0.14% | 10000 nM 2.62%

NCCCS(=O)(=O)O [tramiprosate]
inactive: 1 nM 2.5% | 8.33 nM 3.61% | 100 nM 3.29% | 833.33 nM 3.22% | 10000 nM 2.51%

CCCSc1ccc2[nH]c(NC(=O)OC)nc2c1 [albendazole]
inactive: 1 nM 3.38% | 8.33 nM -0.38% | 100 nM -0.24% | 833.33 nM -0.32% | 10000 nM 2.97%

COc1ccccc1N1CCN(CCCCNC(=O)c2ccc3ccccc3c2)CC1
inactive: 1 nM -1.05% | 8.33 nM 0.24% | 100 nM 1.14% | 833.33 nM -0.36% | 10000 nM -6.44%

CNc1ncc2cc(-c3cc(NC(=O)NCCC(C)(C)C)c(F)cc3C)c(C)nc2n1
inactive: 1 nM 0.87% | 8.33 nM 1.85% | 100 nM 5.54% | 833.33 nM -4.43% | 10000 nM -8.15%

CN1CC[C@@H]2CN3CCc4cccc(c43)[C@@H]2C1
inactive: 1 nM -3.24% | 8.33 nM -0.59% | 100 nM 1.77% | 833.33 nM -0.07% | 10000 nM 1.24%

COc1c2ccoc2cc2oc(=O)ccc12 [bergapten]
inactive: 1 nM -0.67% | 8.33 nM -0.91% | 100 nM -2.71% | 833.33 nM 3.76% | 10000 nM 14.6%

Clc1ccc(C(c2ccccc2Cl)C(Cl)Cl)cc1 (stereo not given) [mitotane]
inactive: 1 nM -2.51% | 8.33 nM -1.75% | 100 nM -2.14% | 833.33 nM -2.16% | 10000 nM 0.99%

CC(C)(C)c1cc(/C=C(\C#N)C(N)=S)cc(C(C)(C)C)c1O [tyrphostin-AG-879]
inactive: 1 nM -1.49% | 8.33 nM -0.31% | 100 nM -1.98% | 833.33 nM 5.42% | 10000 nM 8.93%

CC(C)Cn1cnc2c(N)nc3ccccc3c21 [imiquimod]
inactive: 1 nM 1.22% | 8.33 nM 1.42% | 100 nM -0.63% | 833.33 nM 2.38% | 10000 nM 0.63%

CN1CCCN=C1/C=C/c1cccs1 [pyrantel-pamoate]
inactive: 1 nM 1.74% | 8.33 nM 1.39% | 100 nM 2.36% | 833.33 nM 0.63% | 10000 nM -3.05%

C[C@]12CCC(=O)C=C1[C@@H]1C[C@@H]1[C@H]1[C@@H]3[C@@H]4C[C@@H]4[C@@]4(CCC(=O)O4)[C@@]3(C)CC[C@@H]12 [drospirenone]
inactive: 1 nM -10.6% | 8.33 nM -1.07% | 100 nM -3.16% | 833.33 nM 0.94% | 10000 nM 5.09%

Clc1ccc(C(OCCN2CCCCC2)c2ccccc2)cc1 (stereo not given) [cloperastine]
inactive: 1 nM -0.8% | 8.33 nM -0.73% | 100 nM 0.64% | 833.33 nM -3.95% | 10000 nM -8.21%

CCn1c(-c2nonc2N)nc2cncc(C(=O)N3CC[C@H](N)C3)c21
inactive: 1 nM 0.81% | 8.33 nM 3.31% | 100 nM 2.3% | 833.33 nM -3.28% | 10000 nM -2.39%

CO[C@H]1C[C@H](O[C@H]2[C@H](C)O[C@@H](O[C@@H]3/C(C)=C/C[C@@H]4C[C@@H](C[C@]5(C=C[C@H](C)[C@@H](C6CCCCC6)O5)O4)OC(=O)[C@@H]4C=C(C)[C@@H](O)[C@H]5OC/C(=C\C=C\[C@@H]3C)[C@]54O)C[C@@H]2OC)O[C@@H](C)[C@@H]1O [doramectin]
inactive: 1 nM 0.81% | 8.33 nM 1.22% | 100 nM 1.24% | 833.33 nM 0.55% | 10000 nM 2.69%

Cc1ccccc1CN1C(=O)C2=C(CCN(Cc3ccccc3)C2)N2CCN=C12
inactive: 1 nM 0.63% | 8.33 nM 0.83% | 100 nM 0.4% | 833.33 nM 3.83% | 10000 nM 0.84%

CCc1nc(-c2cccc(C)c2)c(-c2ccnc(NC(=O)c3ccccc3)c2)s1
inactive: 1 nM 1.89% | 8.33 nM -0.27% | 100 nM -3.38% | 833.33 nM -1.52% | 10000 nM -4.97%

Cc1cccc(C(C)c2c[nH]cn2)c1C (stereo not given) [medetomidine]
inactive: 1 nM 0.12% | 8.33 nM -1.31% | 100 nM -1.87% | 833.33 nM -1.95% | 10000 nM -1.68%

COc1cc2ncn(-c3cc(OCc4ccccc4C(F)(F)F)c(C(N)=O)s3)c2cc1OC
inactive: 1 nM -9.5% | 8.33 nM -5.03% | 100 nM -7.65% | 833.33 nM -5.41% | 10000 nM -1.95%

CCCCCCCCCCCCCCCCNc1ccc(C(=O)O)cc1 [cetaben]
inactive: 1 nM 2.02% | 8.33 nM 3.28% | 100 nM 1.52% | 833.33 nM 1.67% | 10000 nM -2.46%

CCCCCCCCCCCCCCCCCCOP(=O)([O-])OC1CC[N+](C)(C)CC1 [perifosine]
inactive: 1 nM 0.3% | 8.33 nM -1.34% | 100 nM -0.76% | 833.33 nM -1.89% | 10000 nM -0.93%

COC(=O)[C@H](c1ccccc1Cl)N1CCc2sccc2C1 [clopidogrel]
inactive: 1 nM 0.4% | 8.33 nM 0.66% | 100 nM 1.82% | 833.33 nM -3.38% | 10000 nM -0.85%

O=C1C2CCN(CC2)C1(CO)CO
inactive: 1 nM -0.42% | 8.33 nM 1.99% | 100 nM 3.09% | 833.33 nM 2.96% | 10000 nM 5.06%

CN(C)C(=O)n1nnnc1Cc1ccc(-c2ccccc2)cc1
inactive: 1 nM -1.07% | 8.33 nM 2.48% | 100 nM 0.66% | 833.33 nM 2.07% | 10000 nM 1.15%
